Test results taken from PubChem BioAssay (NCATS).
Inconclusive results are not listed. Activity calls are given as the source filed them. The call rests on the fitted dose curve; in most records, active means well fitted inhibition curve with a large enough effect; inconclusive means small, poorly fitted or top-dose-only effect; inactive means flat fitted curve, though single readings scatter.

Columns and labels:
Assay in all cases: qHTS profiling for inhibitors of Plasmodium falciparum proliferation (AID 504749); further: nearly all actives have a fitted effect of over 60% in size
Settings in all cases: P. falciparum in erythrocytes, SYBR Green DNA, 72 h; series mostly up to 28.7 µM
CP305 = test system: CP305
Outline: (§1)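 P. falciparum-infected erythrocytes (0.3% parasitemia, 2.5% hematocrit final) were exposed to compounds for 72 h at 37 C in 5% CO2, then lysed with SYBR Green buffer overnight at room temperature; parasite DNA fluorescence was normalized to artemisinin and DMSO controls.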

CP315 = test system: CP315
Outline: as §1

CP325 = test system: CP325
Outline: as §1

CP329 = test system: CP329
Outline: as §1

CP335 = test system: CP335
Outline: as §1

DFO2036 = test system: DFO2036
Outline: as §1

DIV14 = test system: DIV14
Outline: as §1

DIV17 = test system: DIV17
Outline: as §1

DIV30 = test system: DIV30
Outline: as §1

Dd2 = test system: Dd2
Outline: as §1

ECU = test system: ECU
Outline: as §1

FAB9 = test system: FAB9
Outline: as §1

GB4 = test system: GB4
Outline: as §1

HB3 = test system: HB3
Outline: as §1

ICS = test system: ICS
Outline: as §1

JCK = test system: JCK
Outline: as §1

N140 = test system: N140
Outline: as §1

P93_24 = test system: P93_24
Outline: as §1

P94_40 = test system: P94_40
Outline: as §1

PAD = test system: PAD
Outline: as §1

Measured: Potency

CCCCNc1cc(C(=O)O)cc(S(N)(=O)=O)c1Oc1ccccc1
inactive: all assays above

CC(=O)Oc1ccccc1C(=O)O
inactive: all assays above

O=c1n(CCCN2CCN(c3cccc(Cl)c3)CC2)nc2ccccn12
inactive: all assays above

CC(C[N+](C)(C)C)OC(N)=O (stereo unspecified)
inactive: all assays above

CCc1ccc(CCOc2ccc(CC3SC(=O)NC3=O)cc2)nc1 (stereo unspecified)
inactive: all assays above

NC(=O)c1cnccn1
inactive: all assays above

Cc1[nH]c(=O)c(C#N)cc1-c1ccc2nccn2c1
inactive: all assays above

N[C@@H]1CONC1=O
inactive: all assays above

N=c1nc(N2CCCCC2)cc(N)n1O
inactive: all assays above

CC(C)NCC(O)COc1ccc(COCCOC(C)C)cc1 (stereo unspecified)
inactive: all assays above

Nc1nc2c(ncn2COCCO)c(=O)[nH]1
inactive: all assays above

Oc1ccc(C2CNCCc3c2cc(O)c(O)c3Cl)cc1 (stereo unspecified)
not listed: GB4 | ICS
inactive: all other assays above

Nc1ccc(S(=O)(=O)Nc2ccnn2-c2ccccc2)cc1
inactive: all assays above

Cc1[nH]c(=O)c(C#N)cc1-c1ccncc1
inactive: all assays above

Cc1ccc(N(CC2=NCCN2)c2cccc(O)c2)cc1
inactive: all assays above

NS(=O)(=O)c1cc2c(cc1Cl)NC=NS2(=O)=O
inactive: all assays above

NNCCc1ccccc1
not listed: ICS | P94_40
inactive: all other assays above

O=C1CCC(N2C(=O)c3ccccc3C2=O)C(=O)N1 (stereo unspecified)
inactive: all assays above

NCCCC(N)(C(=O)O)C(F)F (stereo unspecified)
inactive: all assays above

Clc1cccc(Cl)c1NC1=NCCN1
inactive: all assays above
